The record followed here is ChEMBL document CHEMBL2218924, “A broad activity screen in support of a chemogenomic map for kinase signalling research and drug discovery” (Biochem J, 2013).

Assay [1] has as its target T1, Protein kinase C zeta type (Homo sapiens) (UniProt Q05513).
T1 sequence (whole entry): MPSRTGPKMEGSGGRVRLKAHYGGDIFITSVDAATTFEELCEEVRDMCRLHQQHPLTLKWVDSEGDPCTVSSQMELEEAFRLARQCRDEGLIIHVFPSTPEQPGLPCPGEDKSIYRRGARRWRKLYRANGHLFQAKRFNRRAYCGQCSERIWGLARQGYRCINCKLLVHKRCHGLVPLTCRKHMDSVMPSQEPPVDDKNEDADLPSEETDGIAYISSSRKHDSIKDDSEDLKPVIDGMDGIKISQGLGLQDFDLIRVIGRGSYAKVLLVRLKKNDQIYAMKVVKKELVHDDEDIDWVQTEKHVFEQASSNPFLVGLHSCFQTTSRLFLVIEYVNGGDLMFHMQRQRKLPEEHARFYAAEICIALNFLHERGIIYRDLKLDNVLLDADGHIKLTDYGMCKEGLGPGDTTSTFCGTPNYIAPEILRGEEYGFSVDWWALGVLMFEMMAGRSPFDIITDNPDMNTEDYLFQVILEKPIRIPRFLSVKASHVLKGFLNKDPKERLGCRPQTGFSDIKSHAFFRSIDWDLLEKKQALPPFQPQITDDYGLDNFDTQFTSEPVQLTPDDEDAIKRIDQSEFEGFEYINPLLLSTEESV
The conditions noted are these: at 1 µM.

For assay [2], the target named is T2, Mitogen-activated protein kinase kinase kinase 5 (Homo sapiens) (UniProt Q99683).
T2 sequence (whole entry): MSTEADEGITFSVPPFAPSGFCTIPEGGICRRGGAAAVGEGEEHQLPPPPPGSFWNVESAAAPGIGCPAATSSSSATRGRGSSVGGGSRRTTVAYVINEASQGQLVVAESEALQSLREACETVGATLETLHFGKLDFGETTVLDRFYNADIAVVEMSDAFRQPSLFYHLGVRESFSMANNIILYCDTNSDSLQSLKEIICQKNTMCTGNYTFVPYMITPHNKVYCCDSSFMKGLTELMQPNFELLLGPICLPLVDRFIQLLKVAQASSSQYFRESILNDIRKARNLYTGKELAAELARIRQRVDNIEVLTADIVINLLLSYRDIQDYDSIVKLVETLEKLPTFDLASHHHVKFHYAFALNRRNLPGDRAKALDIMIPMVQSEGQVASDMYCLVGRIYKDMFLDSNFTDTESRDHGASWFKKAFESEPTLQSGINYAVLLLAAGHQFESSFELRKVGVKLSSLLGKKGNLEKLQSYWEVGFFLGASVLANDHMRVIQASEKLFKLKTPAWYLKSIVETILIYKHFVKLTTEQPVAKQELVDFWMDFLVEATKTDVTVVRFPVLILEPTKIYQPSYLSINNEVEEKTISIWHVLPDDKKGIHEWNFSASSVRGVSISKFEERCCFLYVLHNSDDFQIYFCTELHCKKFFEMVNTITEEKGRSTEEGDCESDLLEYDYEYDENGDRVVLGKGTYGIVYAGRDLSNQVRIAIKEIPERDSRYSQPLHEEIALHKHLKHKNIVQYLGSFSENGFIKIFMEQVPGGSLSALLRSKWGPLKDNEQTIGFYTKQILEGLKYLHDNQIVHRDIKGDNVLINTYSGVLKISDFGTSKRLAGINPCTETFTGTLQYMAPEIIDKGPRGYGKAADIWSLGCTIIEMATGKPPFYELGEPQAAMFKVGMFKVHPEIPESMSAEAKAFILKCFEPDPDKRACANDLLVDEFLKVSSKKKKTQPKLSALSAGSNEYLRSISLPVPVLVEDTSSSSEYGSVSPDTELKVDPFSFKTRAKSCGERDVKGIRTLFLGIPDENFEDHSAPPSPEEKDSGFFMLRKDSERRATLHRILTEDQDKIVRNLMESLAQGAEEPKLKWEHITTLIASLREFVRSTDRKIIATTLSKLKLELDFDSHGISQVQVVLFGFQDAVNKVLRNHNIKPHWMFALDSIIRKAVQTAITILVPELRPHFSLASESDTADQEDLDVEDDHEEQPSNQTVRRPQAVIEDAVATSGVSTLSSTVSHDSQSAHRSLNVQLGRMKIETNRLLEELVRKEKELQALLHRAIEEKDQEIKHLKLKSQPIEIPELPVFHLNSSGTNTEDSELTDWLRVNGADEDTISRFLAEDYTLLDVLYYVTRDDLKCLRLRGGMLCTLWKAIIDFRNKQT
The conditions noted are these: at 10 µM.

Assay [3] deals with Tyrosine-protein kinase ABL1 (Homo sapiens) (UniProt P00519). The conditions noted are these: at 1 µM.
For assay [4] the target is unchanged. The conditions noted are these: at 10 µM.
For assay [5], the target named is Tyrosine-protein kinase ABL2 (Homo sapiens) (UniProt P42684). The conditions noted are these: at 1 µM.
Assay [6] shares this target. The conditions noted are these: at 10 µM.
In assay [7] the target is T3, Aurora kinase A (Homo sapiens) (UniProt O14965).
T3 sequence (whole entry): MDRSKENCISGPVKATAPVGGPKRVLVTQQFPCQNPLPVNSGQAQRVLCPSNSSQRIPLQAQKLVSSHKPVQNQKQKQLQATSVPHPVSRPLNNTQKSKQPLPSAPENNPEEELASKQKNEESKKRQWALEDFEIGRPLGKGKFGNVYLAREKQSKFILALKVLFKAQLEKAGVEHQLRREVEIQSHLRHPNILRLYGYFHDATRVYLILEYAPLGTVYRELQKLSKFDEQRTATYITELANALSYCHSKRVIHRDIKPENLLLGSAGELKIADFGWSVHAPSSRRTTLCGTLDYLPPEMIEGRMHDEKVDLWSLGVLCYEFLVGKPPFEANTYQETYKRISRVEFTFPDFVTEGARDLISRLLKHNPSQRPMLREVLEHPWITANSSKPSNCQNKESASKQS
The conditions noted are these: at 1 µM.

Assay [8] has as its target T3, Aurora kinase A (Homo sapiens). The conditions noted are these: at 10 µM.
Assay [9] deals with Aurora kinase B (Homo sapiens) (UniProt Q96GD4). The conditions noted are these: at 1 µM.
For assay [10] the target is unchanged. The conditions noted are these: at 10 µM.
For assay [11], the target named is T4, Aurora kinase C (Homo sapiens) (UniProt Q9UQB9).
T4 sequence (whole entry): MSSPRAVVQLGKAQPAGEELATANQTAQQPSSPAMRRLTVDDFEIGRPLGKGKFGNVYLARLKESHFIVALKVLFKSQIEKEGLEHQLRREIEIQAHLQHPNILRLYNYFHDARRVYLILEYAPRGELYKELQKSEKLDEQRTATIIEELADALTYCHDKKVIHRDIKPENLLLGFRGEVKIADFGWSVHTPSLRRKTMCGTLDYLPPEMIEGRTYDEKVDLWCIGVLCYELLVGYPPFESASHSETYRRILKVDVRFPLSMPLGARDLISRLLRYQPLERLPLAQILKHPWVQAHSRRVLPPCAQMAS
The conditions noted are these: at 1 µM.

The target of assay [12] is T4, Aurora kinase C (Homo sapiens). The conditions noted are these: at 10 µM.
In assay [13] the target is Tyrosine-protein kinase receptor UFO (Homo sapiens) (UniProt P30530). The conditions noted are these: at 1 µM.
For assay [14] the target is unchanged. The conditions noted are these: at 10 µM.
Assay [15] concerns the target Protein-tyrosine kinase 6 (Homo sapiens) (UniProt Q13882). The conditions noted are these: at 1 µM.
For assay [16] the target is unchanged. The conditions noted are these: at 10 µM.
Assay [17] concerns the target Tyrosine-protein kinase BTK (Homo sapiens) (UniProt Q06187). The conditions noted are these: at 1 µM.
Assay [18] has the same target. The conditions noted are these: at 10 µM.
Assay [19] has as its target Tyrosine-protein kinase Blk (Homo sapiens) (UniProt P51451). The conditions noted are these: at 1 µM.
Assay [20] shares this target. The conditions noted are these: at 10 µM.

Chain of Protein-tyrosine kinase 6 (Homo sapiens) (Q13882 whole entry, looked up): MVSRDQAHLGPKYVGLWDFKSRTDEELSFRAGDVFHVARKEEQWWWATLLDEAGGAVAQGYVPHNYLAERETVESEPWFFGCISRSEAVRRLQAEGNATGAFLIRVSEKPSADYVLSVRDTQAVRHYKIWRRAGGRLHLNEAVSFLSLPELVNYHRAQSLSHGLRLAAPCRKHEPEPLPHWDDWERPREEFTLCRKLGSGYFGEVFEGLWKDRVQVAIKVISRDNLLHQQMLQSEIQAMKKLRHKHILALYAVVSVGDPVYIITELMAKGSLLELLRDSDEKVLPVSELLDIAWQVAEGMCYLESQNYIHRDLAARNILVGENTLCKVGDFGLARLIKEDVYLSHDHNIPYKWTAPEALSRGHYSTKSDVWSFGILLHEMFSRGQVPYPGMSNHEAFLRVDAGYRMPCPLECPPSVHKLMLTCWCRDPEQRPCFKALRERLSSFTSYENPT
Chain of Tyrosine-protein kinase Blk (Homo sapiens) (P51451 2-505 limits assumed): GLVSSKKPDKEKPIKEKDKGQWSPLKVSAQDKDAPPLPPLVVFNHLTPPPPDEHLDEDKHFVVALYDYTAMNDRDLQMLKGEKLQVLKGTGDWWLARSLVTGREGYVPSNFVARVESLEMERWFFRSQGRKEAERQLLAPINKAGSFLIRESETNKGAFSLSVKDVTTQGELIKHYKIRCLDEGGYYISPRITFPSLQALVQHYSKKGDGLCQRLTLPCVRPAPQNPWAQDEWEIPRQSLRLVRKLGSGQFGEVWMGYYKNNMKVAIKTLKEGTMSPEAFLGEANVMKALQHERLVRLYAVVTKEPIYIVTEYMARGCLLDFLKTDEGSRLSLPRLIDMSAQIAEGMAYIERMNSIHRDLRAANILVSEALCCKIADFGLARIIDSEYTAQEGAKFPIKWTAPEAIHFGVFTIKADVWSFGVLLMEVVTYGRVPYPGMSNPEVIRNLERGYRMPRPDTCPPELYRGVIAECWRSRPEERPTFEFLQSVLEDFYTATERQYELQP
Chain of Tyrosine-protein kinase ABL2 (Homo sapiens) (P42684 whole entry): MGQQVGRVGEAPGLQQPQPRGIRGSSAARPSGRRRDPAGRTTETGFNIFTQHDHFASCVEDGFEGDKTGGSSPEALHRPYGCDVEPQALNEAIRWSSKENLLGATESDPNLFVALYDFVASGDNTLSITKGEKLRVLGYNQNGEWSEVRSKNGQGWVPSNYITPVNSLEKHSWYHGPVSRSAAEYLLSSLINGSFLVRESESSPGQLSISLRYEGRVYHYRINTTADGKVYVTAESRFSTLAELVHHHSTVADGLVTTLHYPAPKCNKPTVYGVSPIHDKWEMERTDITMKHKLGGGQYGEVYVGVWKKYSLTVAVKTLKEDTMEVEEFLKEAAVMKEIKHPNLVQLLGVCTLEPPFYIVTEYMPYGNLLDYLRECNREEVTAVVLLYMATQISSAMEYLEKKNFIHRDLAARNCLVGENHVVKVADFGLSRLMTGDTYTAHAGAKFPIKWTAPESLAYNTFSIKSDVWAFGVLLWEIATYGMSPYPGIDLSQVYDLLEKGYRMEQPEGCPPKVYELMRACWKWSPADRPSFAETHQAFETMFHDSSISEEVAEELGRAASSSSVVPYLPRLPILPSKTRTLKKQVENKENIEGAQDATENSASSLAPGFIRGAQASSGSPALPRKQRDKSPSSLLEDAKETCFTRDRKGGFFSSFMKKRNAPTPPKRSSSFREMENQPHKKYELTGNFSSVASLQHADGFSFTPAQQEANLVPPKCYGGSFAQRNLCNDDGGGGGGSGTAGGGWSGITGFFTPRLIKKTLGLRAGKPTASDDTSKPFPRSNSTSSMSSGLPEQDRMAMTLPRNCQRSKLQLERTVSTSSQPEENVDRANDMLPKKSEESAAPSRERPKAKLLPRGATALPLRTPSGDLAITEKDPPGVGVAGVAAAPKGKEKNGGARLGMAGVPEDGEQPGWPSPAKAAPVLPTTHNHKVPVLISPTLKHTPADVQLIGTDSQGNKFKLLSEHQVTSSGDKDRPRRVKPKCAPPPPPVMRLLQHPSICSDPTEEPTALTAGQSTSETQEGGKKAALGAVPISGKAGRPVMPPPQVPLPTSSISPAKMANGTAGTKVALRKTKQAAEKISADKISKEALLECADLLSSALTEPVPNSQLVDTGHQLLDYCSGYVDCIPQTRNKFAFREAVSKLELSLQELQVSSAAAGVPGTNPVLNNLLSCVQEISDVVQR
Chain of Tyrosine-protein kinase ABL1 (Homo sapiens) (P00519 whole entry): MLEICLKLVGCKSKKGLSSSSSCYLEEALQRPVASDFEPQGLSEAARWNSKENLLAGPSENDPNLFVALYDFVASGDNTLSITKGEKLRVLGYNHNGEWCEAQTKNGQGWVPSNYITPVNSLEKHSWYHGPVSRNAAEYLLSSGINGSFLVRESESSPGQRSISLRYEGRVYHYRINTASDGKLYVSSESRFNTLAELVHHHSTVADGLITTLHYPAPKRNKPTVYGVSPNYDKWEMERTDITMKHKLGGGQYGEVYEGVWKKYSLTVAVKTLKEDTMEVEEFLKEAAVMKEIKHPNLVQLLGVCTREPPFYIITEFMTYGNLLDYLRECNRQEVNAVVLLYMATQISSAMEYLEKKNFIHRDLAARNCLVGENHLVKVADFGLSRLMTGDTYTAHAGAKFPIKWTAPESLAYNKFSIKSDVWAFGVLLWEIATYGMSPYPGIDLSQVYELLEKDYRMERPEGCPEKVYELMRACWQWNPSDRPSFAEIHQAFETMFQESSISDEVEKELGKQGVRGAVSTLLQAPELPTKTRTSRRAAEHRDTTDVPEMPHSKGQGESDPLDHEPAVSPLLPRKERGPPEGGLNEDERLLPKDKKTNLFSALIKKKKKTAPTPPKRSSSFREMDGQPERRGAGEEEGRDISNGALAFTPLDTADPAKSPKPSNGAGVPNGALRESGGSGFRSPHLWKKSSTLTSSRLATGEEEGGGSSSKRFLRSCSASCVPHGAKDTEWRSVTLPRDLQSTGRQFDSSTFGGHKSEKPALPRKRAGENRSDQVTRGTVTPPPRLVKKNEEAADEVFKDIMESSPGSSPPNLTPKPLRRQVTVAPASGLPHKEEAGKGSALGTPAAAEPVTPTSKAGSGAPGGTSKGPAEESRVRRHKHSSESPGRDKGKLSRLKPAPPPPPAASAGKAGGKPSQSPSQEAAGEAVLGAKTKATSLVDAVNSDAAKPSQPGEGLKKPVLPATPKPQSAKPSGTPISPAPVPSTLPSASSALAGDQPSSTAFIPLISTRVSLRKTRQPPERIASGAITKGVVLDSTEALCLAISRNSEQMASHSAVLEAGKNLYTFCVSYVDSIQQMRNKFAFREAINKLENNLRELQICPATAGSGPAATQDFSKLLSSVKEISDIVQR
Chain of Aurora kinase B (Homo sapiens) (Q96GD4 whole entry): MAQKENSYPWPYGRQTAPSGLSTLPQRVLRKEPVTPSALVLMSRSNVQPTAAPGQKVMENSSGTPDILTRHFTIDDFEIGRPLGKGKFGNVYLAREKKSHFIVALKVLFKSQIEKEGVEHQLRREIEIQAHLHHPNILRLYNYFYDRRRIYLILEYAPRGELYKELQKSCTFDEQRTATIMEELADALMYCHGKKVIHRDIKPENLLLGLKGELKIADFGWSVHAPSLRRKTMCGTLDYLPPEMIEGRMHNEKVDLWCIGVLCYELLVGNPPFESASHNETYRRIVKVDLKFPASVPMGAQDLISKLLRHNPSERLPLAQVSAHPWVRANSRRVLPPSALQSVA
Chain of Tyrosine-protein kinase receptor UFO (Homo sapiens) (P30530 whole entry): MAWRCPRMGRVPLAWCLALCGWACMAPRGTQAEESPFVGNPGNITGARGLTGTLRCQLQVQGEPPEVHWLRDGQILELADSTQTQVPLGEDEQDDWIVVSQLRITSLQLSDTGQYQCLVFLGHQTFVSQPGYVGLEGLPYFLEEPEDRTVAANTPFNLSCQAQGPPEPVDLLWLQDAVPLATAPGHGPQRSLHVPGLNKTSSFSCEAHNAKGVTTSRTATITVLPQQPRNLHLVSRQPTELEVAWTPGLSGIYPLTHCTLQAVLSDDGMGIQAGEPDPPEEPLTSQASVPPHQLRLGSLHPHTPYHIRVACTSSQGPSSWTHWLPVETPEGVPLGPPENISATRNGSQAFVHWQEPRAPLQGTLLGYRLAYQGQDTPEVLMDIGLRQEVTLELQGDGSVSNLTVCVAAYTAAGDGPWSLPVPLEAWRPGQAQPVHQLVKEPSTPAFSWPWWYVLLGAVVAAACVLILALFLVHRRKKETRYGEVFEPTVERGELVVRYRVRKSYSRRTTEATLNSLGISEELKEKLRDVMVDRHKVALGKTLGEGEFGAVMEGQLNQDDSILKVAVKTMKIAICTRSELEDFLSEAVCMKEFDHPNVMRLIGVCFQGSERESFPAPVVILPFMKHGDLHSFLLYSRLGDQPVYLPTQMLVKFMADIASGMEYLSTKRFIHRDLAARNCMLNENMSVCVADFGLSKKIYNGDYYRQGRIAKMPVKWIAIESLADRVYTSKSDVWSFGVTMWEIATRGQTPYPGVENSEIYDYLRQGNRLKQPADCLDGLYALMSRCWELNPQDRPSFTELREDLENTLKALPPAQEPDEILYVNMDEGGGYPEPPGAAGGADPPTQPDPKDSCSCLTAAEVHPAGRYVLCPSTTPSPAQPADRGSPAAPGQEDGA

For `CO[C@H]1[C@@H](OC)C[C@H](C)[C@@H](OC)C2=CC(=O)C=C(NC(=O)/C(C)=C/C=C/[C@H](OC)[C@@H](OC(N)=O)/C(C)=C/[C@@H]1C)C2=O`, the residual activity is 104% (inactive) in [1]; 99% in assay [2]; 94% in assay [3]; 68% in assay [4]; 111% in assay [5]; 105% in assay [6]. For the same compound, the residual activity in [7] came out at 77%; in assay [8], 86%; in assay [9], 72%; in assay [10] it was 68%; in assay [11] it was 76%; in assay [12] it was 90%. For the same compound, the residual activity in assay [13] was 104%; in assay [14], 77%; in assay [15], 109%; in assay [16], 106%; in assay [17], 83%; in assay [18], 101%. Moreover, the residual activity in assay [19] is 90%; in [20], 78%.

As to `CCOc1cc2ncnc(Nc3cccc(Br)c3)c2cc1OCC`, the residual activity was 104% (inactive) in assay [1]; 115% in assay [2]; 48% in assay [3]; 5% in assay [4]; 36% in assay [5]; 4% in assay [6]. The residual activity in assay [7] stood at 55%; in assay [8], 46%; in assay [9] it was 56%; in assay [10], 7%; in assay [11], 98%; in [12] it was 52%. In addition, the residual activity in assay [13] worked out at 66%; in [14] it was 31%; in assay [15] it was 18%; in [16], 2%; in assay [17], 72%; in [18], 28%. In addition, the residual activity worked out at 17% in assay [19] and 3% in assay [20].

Turning to `O=C1NC(=O)c2c1c1c3ccccc3[nH]c1c1[nH]c3cc(Br)ccc3c21`, the residual activity in [1] was 98% (inactive); in assay [2] it was 86%; in assay [3], 98%; in [4], 82%; in assay [5], 109%; in [6], 87%. Further, the residual activity in assay [7] was determined as 93%; in assay [8], 75%; in assay [9], 5%; in [10] it was 4%; in assay [11], 89%; in [12], 59%. The residual activity in assay [13] was found to be 94%; in assay [14], 80%; in [15] it was 105%; in assay [16], 100%; in assay [17], 79%; in assay [18], 68%. In addition, the values for the residual activity in assay [19] and in [20] were 102% and 85%, respectively.

Take `Cn1cc(/C=C2\C(=O)Nc3ccc(S(N)(=O)=O)cc32)c2ccccc21`: the residual activity in [1] was 101% (inactive); in [2], 7%; in [3], 57%; in assay [4], 22%; in [5] it was 57%; in assay [6], 31%. Also, the residual activity in [7] is -4%; in [8], 4%; in assay [9] it was 3%; in assay [10], 0%; in [11] it was 40%; in assay [12] it was 39%. Further, the residual activity in assay [13] worked out at 13%; in assay [14] it was 27%; in assay [15] it was 97%; in assay [16], 101%; in assay [17], 19%; in [18], 5%. The residual activity in [19] turned out to be 9%; in assay [20] it was 3%.

As for `Cc1nc(-c2ccccc2)c(-c2ccncc2)o1`, the residual activity in [1] is 113% (inactive); in assay [2], 85%; in assay [3], 26%; in assay [4], 33%; in assay [5], 62%; in assay [6] it was 45%. For the same compound, the residual activity in [7] amounted to 122%; in [8], 86%; in assay [9] it was 44%; in assay [10], 25%; in [11] it was 93%; in [12], 81%. Besides, the residual activity was found to be 112% in [13]; 79% in assay [14]; 59% in assay [15]; 43% in [16]; 91% in assay [17]; 83% in assay [18]. For the same compound, the residual activity worked out at 95% in assay [19] and 80% in assay [20].

For `Cn1cnc2cc3c(Nc4cccc(Br)c4)ncnc3cc21`, the residual activity in [1] is 99% (inactive); in assay [2], 107%; in assay [3], 29%; in [4], 10%; in assay [5] it was 42%; in assay [6] it was 14%. In addition, the residual activity in assay [7] was found to be 78%; in assay [8] it was 45%; in assay [9], 45%; in assay [10], 6%; in assay [11], 80%; in assay [12], 52%. Besides, the residual activity in assay [13] amounted to 77%; in assay [14] it was 57%; in [15], 78%; in assay [16], 55%; in assay [17], 67%; in assay [18], 44%. Also, the residual activity in assay [19] was 50%; in [20], 18%.

With `Oc1ccc(Nc2nc(-c3ccc(Cl)cc3)cs2)cc1`, the residual activity was 115% (inactive) in [1]; 105% in assay [2]; 94% in assay [3]; 75% in assay [4]; 101% in assay [5]; 72% in [6]. The residual activity in assay [7] was determined as 115%; in assay [8], 122%; in [9] it was 124%; in assay [10] it was 71%; in [11] it was 90%; in [12] it was 92%. In addition, the residual activity in assay [13] stood at 114%; in assay [14], 80%; in [15], 107%; in assay [16], 102%; in assay [17], 95%; in assay [18] it was 84%. Also, the residual activity came out at 111% in assay [19] and 86% in [20].
